Source: PubChem BioAssay (NCI)
Values joined by “and” are separate entries in the source; they are usually repeats but may differ in a detail not shown here. Equal entries are not always repeated. The panel holds about 83,000 compounds, 20% with a hit somewhere; the sample as a whole holds those more often.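 48-hour exposure, single concentration, 96-well plates; percent growth endpoint where 0 means no net growth. Active: below 10.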 Active and inactive are the calls of the source.

Columns and labels:
Assay in all cases: NCI-60 one-dose screen, 48 h (100 = growth as untreated, 0 = no growth, -100 = all killed)
Settings in all cases: 10 µM unless noted
NCI-H23 lung = tested on: NCI-H23 lung
NCI-H226 lung = tested on: NCI-H226 lung
NCI-H322M lung = tested on: NCI-H322M lung
HOP-62 NSCLC = tested on: HOP-62 NSCLC
NCI-H460 lung = tested on: NCI-H460 lung
HOP-92 NSCLC = tested on: HOP-92 NSCLC
NCI-H522 lung = tested on: NCI-H522 lung
A549/ATCC NSCLC = tested on: A549/ATCC NSCLC
786-0 renal = tested on: 786-0 renal
COLO 205 colon = tested on: COLO 205 colon
DU-145 prostate = tested on: DU-145 prostate
K-562 leukemia = tested on: K-562 leukemia
MALME-3M melanoma = tested on: MALME-3M melanoma
MDA-MB-231 breast = tested on: MDA-MB-231 breast
RXF 393 renal = tested on: RXF 393 renal
SF-268 CNS = tested on: SF-268 CNS
SF-295 CNS = tested on: SF-295 CNS
SF-539 CNS = tested on: SF-539 CNS
UACC-257 melanoma = tested on: UACC-257 melanoma
M14 melanoma = tested on: M14 melanoma

Measured: growth

NS(=O)(=O)c1ccc(N2N=C(c3ccc(NC(=O)Nc4ccccc4)cc3)CC2c2ccc(Br)cc2)cc1 (stereo not given)
active: NCI-H23 lung -95.2% | NCI-H226 lung -84.2% | NCI-H322M lung -87.3% | HOP-62 NSCLC -70.3% | NCI-H460 lung -83.9% | HOP-92 NSCLC -87% | NCI-H522 lung -79.7% | A549/ATCC NSCLC -57.7% | 786-0 renal -85.7% | COLO 205 colon -53.5% | DU-145 prostate -7.86% | MALME-3M melanoma -97.1% | MDA-MB-231 breast -94.8% | RXF 393 renal -96.4% | SF-268 CNS -29.7% | SF-295 CNS -64.9% | SF-539 CNS -99.2% | UACC-257 melanoma -16.8% | M14 melanoma -69.2%
inactive: K-562 leukemia 16.7%

O=C(N/N=C/c1ccoc1)c1[nH]c2ccc(Br)cc2c1-c1ccccc1
active: NCI-H23 lung -96.6% | NCI-H226 lung -66.2% | NCI-H322M lung -86.4% | HOP-62 NSCLC -70.6% | NCI-H460 lung -83.2% | HOP-92 NSCLC -62.4% | NCI-H522 lung -82.2% | A549/ATCC NSCLC -60.4% | 786-0 renal -76.5% | COLO 205 colon -68.9% | DU-145 prostate -48.3% | K-562 leukemia 3.56% | MALME-3M melanoma -84.7% | MDA-MB-231 breast -85.6% | RXF 393 renal -86.3% | SF-268 CNS -56.8% | SF-295 CNS -97.9% | SF-539 CNS -97.6% | UACC-257 melanoma -78.1% | M14 melanoma -84.6%

COc1ccc2[nH]cc(-c3cc4nc(-c5cn(C)c6ncccc56)cc(N)n4n3)c2c1
active: NCI-H460 lung -58.3% | HOP-92 NSCLC -45.7% | NCI-H522 lung -58.7% | A549/ATCC NSCLC -25.9% | 786-0 renal -90.3% | COLO 205 colon -49.9% | DU-145 prostate 9.07% | K-562 leukemia -31.7% | MALME-3M melanoma -60.6% | MDA-MB-231 breast -58.4% | RXF 393 renal -62.3% | SF-295 CNS -71.4% | SF-539 CNS -93.6% | M14 melanoma -49.5%
inactive: NCI-H23 lung 13.9% | NCI-H226 lung 92.6% | NCI-H322M lung 37.1% | HOP-62 NSCLC 19.8% | SF-268 CNS 32.8% | UACC-257 melanoma 72.7%

O=C1C=CC(=CC=C2N(Cc3ccc4ccccc4c3)c3ccccc3N2Cc2ccc3ccccc3c2)C=C1
active: HOP-92 NSCLC 3.18% and -22.2% | COLO 205 colon -29.1% and 0.579% | MALME-3M melanoma 4.02% and 3.15% | MDA-MB-231 breast -40.7% and -24.6%
5.96% (active) and 26.9% (inactive): NCI-H23 lung
inactive: NCI-H226 lung 47.1% and 48% | NCI-H322M lung 49.3% and 59.1% | HOP-62 NSCLC 37.3% and 45.3% | NCI-H460 lung 15.7% and 10.4% | A549/ATCC NSCLC 30.5% and 46.4% | 786-0 renal 51.2% and 69.2% | DU-145 prostate 43.2% and 32.7% | RXF 393 renal 31.6% and 30.9% | SF-268 CNS 67.5% and 56.8% | SF-295 CNS 39.3% and 58.2% | SF-539 CNS 15.5% and 16.9% | M14 melanoma 20.8% and 29.8%
13.5% (inactive) and 6.33% (active): K-562 leukemia
-0.845% (active) and 20.9% (inactive): UACC-257 melanoma
-12.5% (active) and 17.7% (inactive): NCI-H522 lung

O=C(/C=C1\C(=O)N(Cc2ccccc2)c2ccccc21)c1cc2ccccc2oc1=O
active: K-562 leukemia 1.52%
inactive: NCI-H23 lung 89.4% | NCI-H226 lung 74.2% | NCI-H322M lung 93.9% | HOP-62 NSCLC 102% | NCI-H460 lung 103% | HOP-92 NSCLC 87.9% | NCI-H522 lung 35.4% | A549/ATCC NSCLC 104% | 786-0 renal 100% | COLO 205 colon 28.6% | DU-145 prostate 104% | MALME-3M melanoma 68.9% | MDA-MB-231 breast 81% | RXF 393 renal 86.1% | SF-268 CNS 95.6% | SF-295 CNS 104% | SF-539 CNS 98.9% | UACC-257 melanoma 107% | M14 melanoma 85.1%

Cc1ccc(Cl)cc1NC(=O)Nc1nc2ccc([N+](=O)[O-])cc2s1
inactive: DU-145 prostate 18.6% | SF-268 CNS 27.5%
active: NCI-H23 lung -28.6% | NCI-H226 lung -9.03% | NCI-H322M lung -6.17% | HOP-62 NSCLC -68.1% | NCI-H460 lung -41.5% | HOP-92 NSCLC -28.6% | NCI-H522 lung -36.8% | A549/ATCC NSCLC -25.8% | 786-0 renal -27.9% | COLO 205 colon -87.9% | K-562 leukemia 1.86% | MALME-3M melanoma -24.4% | MDA-MB-231 breast -42.2% | RXF 393 renal -22.7% | SF-295 CNS -45.4% | SF-539 CNS -33.9% | UACC-257 melanoma -20.9% | M14 melanoma -33.5%

COc1cc(C2C(C(=O)OCc3ccccc3)=C(C)Nc3nc4ccccc4n32)cc(OC)c1OC (stereo not given)
inactive: NCI-H23 lung 45.8% | NCI-H322M lung 40.9% | HOP-62 NSCLC 31.1% | NCI-H460 lung 16% | A549/ATCC NSCLC 34.9% | COLO 205 colon 52.5% | DU-145 prostate 59.3% | K-562 leukemia 20.7% | SF-268 CNS 15.1% | UACC-257 melanoma 30.2% | M14 melanoma 27.1%
active: NCI-H226 lung -37.3% | HOP-92 NSCLC -0.272% | NCI-H522 lung -7% | 786-0 renal -66.1% | MALME-3M melanoma -16.7% | MDA-MB-231 breast -26.7% | RXF 393 renal -39.6% | SF-295 CNS 3.38% | SF-539 CNS -44.5%
